Measurements taken from PubChem BioAssay (EPA / NIEHS).
Inconclusive results are not listed. The source made the active and inactive calls. How the source made its calls, unless noted: active means hit-call score of the fitted dose curve at least 0.9, where 1 is the maximum; inconclusive means response in the unintended direction; inactive means score below 0.9. Peptide text beside a SMILES is read from it.

Assays:
[1] = molecular target: Estrogen-related receptor gamma (Homo sapiens) (UniProt P62508); experiment: ATG_ERRg_TRANS: Attagene TRANS-FACTORIAL HepG2 Assay for human Estrogen-Related Receptor gamma (ERRg) (AID 2282977); conditions: HepG2 Attagene TRANS reporter, ERRg transactivation;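 further: hits increase reporter signal over DMSO so potencies reflect activators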
Summary of the method: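 Transient HepG2 transfectants, 24 h compound exposure, GAL4-UAS reporter mRNA by RT-PCR/6-FAM labelling/capillary electrophoresis; positive direction vs DMSO.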

[2] = molecular target: Oxysterols receptor LXR-alpha (Homo sapiens) (UniProt Q13133); experiment: ATG_LXRa_TRANS: Attagene TRANS-FACTORIAL HepG2 Assay for human Liver X Receptor alpha (LXRa) (AID 2282980); conditions: HepG2 Attagene TRANS reporter, LXRa transactivation
Summary of the method: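 HepG2 cells were transiently transfected with multiplexed reporter units driven by chimeric LXRa–GAL4 fusion proteins, then dosed for 24 h. Reporter mRNA was quantified by RT-PCR, fluorescent labelling and capillary electrophoresis; gain of signal fitted against DMSO baseline.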

[3] = molecular target: Hepatocyte nuclear factor 4-alpha (Homo sapiens) (UniProt P41235); experiment: ATG_HNF4a_TRANS: Attagene TRANS-FACTORIAL HepG2 Assay for human Hepatocyte Nuclear Factor 4 alpha (HNF4a) (AID 2282982); conditions: HepG2 HNF4a transactivation reporter, mRNA readout
Summary of the method: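 Transfected HepG2 reporter cells are dosed for 24 h; reporter RNA is reverse-transcribed, amplified, fluorescently labelled and HpaI-digested before CE sizing. Positive-direction fit against DMSO.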

[4] = ATG_M_06_TRANS: Attagene TRANS-FACTORIAL HepG2 Assay for M06 Transcription Factor (Internal Marker) (AID 2282983); conditions: HepG2 Attagene TRANS M06 internal marker reporter;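 further: reporter transcript level by RT-PCR then capillary electrophoresis fluorescence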
Summary of the method: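 HepG2 cells transiently transfected with multiplexed GAL4-UAS reporter transcription units; after 24 h compound exposure, reporter mRNA measured by RT-PCR, FAM-labelled primer extension, HpaI digestion and capillary electrophoresis. Gain-of-signal fitted versus DMSO baseline; background control readout.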

[5] = ATG_M_32_TRANS: Attagene TRANS-FACTORIAL HepG2 Assay for M32 Transcription Factor (Internal Marker) (AID 2282984); conditions: HepG2 Attagene TRANS M32 internal marker reporter
Summary of the method: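 Using transiently transfected HepG2 cells exposed to test chemicals for 24 h, reporter transcripts are converted to labelled cDNA fragments and quantified by capillary electrophoresis. DMSO defines the activity baseline.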

[6] = molecular target: Nuclear receptor subfamily 4 group A member 2 (Homo sapiens) (UniProt P43354); experiment: ATG_NURR1_TRANS: Attagene TRANS-FACTORIAL HepG2 Assay for human Nuclear Receptor Related Protein 1 (NURR1) (AID 2282985); conditions: HepG2 Attagene TRANS reporter, mRNA readout
Summary of the method: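 Cells: HepG2, transiently transfected. Exposure: 24 h. Detection: fluorescence of labelled RT-PCR products separated by capillary electrophoresis; upward fit versus DMSO.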

[7] = molecular target: Transcriptional activator Myb (Homo sapiens) (UniProt P10242); experiment: ATG_Myb_CIS: Attagene CIS-FACTORIAL HepG2 Assay for human Myeloblastosis (Myb) Proto-Oncogene Transcription Factor (AID 2282986; active means hit-call score of the fitted dose curve at least 0.9, where 1 is the maximum; inactive means score below 0.9); conditions: HepG2 Attagene CIS-FACTORIAL Myb reporter transcription; actives raise or lower the signal
Summary of the method: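 Using HepG2 liver cells bearing transiently transfected cis-promoter reporter constructs, the assay measures induction or loss of reporter mRNA after 24 hours of dosing. Detection used fluorescently labeled RT-PCR products separated by capillary electrophoresis.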

[8] = molecular target: Glucocorticoid receptor (Homo sapiens) (UniProt P04150); experiment: ATG_GR_TRANS: Attagene TRANS-FACTORIAL HepG2 Assay for human Glucocorticoid Receptor (GR) (AID 2282978); conditions: HepG2 Attagene TRANS GR reporter, mRNA transcription;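 further: activators score as hits since higher reporter transcript over DMSO is fitted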
Summary of the method: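 Transiently transfected HepG2 cells express chimeric NR-GAL4 proteins acting on GAL4-UAS reporter units. Compounds are applied for 24 h. mRNA induction over DMSO is measured by capillary electrophoresis.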

[9] = molecular target: Bile acid receptor (Homo sapiens) (UniProt Q96RI1); experiment: ATG_FXR_TRANS: Attagene TRANS-FACTORIAL HepG2 Assay for Farnesoid X Receptor (FXR) (AID 2282979); conditions: HepG2 Attagene TRANS FXR-GAL4 reporter transcription;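 further: hits raise reporter mRNA above DMSO so AC50 marks FXR activation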
Summary of the method: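 HepG2 cells transiently transfected with reporter constructs in which a chimeric FXR-GAL4 protein drives a GAL4-UAS reporter; 24 h compound exposure. Reporter mRNA measured by RT-PCR, FAM labelling, HpaI digestion and capillary electrophoresis; gain-of-signal versus DMSO.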

[10] = molecular target: Oxysterols receptor LXR-beta (Homo sapiens) (UniProt P55055); experiment: ATG_LXRb_TRANS: Attagene TRANS-FACTORIAL HepG2 Assay for human Liver X Receptor beta (LXRb) (AID 2282981); conditions: HepG2 Attagene TRANS GAL4-LXRb reporter, mRNA
Summary of the method: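 Cells: HepG2, transiently transfected with GAL4-UAS reporter units plus LXRb-Gal4 fusion. Treatment: 24 h. Detection: reporter mRNA by RT-PCR, 6-FAM labelling, HpaI digestion, capillary electrophoresis.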

Measured: AC50

Nuclear receptor subfamily 4 group A member 2 (Homo sapiens), sequence (P43354 whole entry, looked up): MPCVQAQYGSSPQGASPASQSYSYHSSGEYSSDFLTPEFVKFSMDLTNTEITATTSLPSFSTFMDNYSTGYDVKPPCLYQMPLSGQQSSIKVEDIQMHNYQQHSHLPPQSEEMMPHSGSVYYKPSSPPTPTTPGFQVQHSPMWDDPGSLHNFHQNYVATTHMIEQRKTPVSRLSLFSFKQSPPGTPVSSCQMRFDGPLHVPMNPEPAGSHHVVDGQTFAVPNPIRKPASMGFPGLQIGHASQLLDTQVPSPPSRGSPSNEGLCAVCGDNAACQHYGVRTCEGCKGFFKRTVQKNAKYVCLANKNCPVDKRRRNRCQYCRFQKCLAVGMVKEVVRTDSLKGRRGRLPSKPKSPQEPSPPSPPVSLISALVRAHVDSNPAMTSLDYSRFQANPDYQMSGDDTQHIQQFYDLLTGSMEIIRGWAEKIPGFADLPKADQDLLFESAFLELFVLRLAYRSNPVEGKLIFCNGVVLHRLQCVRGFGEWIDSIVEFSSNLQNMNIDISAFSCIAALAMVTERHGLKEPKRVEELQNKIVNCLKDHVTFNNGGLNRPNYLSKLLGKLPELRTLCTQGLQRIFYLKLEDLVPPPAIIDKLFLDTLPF
Transcriptional activator Myb (Homo sapiens), sequence (P10242 whole entry, looked up): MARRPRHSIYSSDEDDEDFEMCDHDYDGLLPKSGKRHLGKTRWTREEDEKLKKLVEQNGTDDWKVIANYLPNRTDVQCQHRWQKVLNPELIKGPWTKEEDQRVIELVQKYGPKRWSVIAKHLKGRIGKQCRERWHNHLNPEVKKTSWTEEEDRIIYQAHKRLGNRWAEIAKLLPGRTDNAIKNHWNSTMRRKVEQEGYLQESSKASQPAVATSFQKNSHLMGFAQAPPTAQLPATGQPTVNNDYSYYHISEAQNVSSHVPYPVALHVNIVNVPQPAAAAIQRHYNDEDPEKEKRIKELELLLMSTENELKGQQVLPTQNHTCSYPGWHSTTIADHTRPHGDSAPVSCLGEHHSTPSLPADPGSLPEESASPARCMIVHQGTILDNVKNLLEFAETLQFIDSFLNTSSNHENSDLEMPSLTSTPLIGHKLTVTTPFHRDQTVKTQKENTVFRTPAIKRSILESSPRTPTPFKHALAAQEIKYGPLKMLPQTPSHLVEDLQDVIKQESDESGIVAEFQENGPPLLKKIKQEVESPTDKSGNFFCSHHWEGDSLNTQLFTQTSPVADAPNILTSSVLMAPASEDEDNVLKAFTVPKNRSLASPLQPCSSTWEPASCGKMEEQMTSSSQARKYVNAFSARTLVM
Bile acid receptor (Homo sapiens), sequence (Q96RI1 whole entry, looked up, the tested form may be a part): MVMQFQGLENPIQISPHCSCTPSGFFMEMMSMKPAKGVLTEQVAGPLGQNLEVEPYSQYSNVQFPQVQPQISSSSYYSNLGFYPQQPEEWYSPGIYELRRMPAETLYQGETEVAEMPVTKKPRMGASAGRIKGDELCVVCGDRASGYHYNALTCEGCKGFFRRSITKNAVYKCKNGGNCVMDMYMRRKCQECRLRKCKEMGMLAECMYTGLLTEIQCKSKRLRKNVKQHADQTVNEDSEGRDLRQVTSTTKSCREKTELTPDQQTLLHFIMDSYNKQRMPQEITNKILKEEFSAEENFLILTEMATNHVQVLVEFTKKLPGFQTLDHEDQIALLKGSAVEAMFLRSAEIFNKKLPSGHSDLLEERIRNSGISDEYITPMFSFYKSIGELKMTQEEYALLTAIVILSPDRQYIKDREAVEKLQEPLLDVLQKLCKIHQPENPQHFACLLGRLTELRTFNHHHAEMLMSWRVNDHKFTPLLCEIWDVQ
Oxysterols receptor LXR-beta (Homo sapiens), sequence (P55055 whole entry, looked up, the tested form may be a part): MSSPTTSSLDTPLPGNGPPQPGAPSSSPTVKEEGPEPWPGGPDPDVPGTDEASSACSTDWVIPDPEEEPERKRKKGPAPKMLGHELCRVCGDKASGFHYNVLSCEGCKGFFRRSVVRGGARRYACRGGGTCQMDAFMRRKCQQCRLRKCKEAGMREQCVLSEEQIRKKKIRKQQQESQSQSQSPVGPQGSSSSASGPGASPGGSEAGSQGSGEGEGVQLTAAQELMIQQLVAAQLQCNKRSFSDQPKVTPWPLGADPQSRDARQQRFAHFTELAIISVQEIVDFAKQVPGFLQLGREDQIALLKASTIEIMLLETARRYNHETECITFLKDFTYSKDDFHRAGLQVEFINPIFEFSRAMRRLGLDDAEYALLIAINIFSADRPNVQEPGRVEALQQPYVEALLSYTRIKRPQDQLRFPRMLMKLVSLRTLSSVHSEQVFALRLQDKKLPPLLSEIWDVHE
Hepatocyte nuclear factor 4-alpha (Homo sapiens), sequence (P41235 whole entry, looked up): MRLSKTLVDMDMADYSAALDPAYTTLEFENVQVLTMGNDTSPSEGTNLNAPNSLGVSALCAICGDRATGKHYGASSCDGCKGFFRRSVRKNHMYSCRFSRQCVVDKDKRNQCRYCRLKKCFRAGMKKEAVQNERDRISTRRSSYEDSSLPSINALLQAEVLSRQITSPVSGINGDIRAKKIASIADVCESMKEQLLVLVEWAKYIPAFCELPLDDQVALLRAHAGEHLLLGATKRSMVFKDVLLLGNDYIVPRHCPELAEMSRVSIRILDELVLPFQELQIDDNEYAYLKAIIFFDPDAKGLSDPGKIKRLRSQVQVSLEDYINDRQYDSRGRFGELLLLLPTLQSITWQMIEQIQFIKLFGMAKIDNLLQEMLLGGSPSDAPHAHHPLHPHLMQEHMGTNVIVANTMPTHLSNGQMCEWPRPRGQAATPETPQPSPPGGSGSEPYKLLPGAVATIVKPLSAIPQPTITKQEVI
Glucocorticoid receptor (Homo sapiens), sequence (P04150 whole entry, looked up, the tested form may be a part): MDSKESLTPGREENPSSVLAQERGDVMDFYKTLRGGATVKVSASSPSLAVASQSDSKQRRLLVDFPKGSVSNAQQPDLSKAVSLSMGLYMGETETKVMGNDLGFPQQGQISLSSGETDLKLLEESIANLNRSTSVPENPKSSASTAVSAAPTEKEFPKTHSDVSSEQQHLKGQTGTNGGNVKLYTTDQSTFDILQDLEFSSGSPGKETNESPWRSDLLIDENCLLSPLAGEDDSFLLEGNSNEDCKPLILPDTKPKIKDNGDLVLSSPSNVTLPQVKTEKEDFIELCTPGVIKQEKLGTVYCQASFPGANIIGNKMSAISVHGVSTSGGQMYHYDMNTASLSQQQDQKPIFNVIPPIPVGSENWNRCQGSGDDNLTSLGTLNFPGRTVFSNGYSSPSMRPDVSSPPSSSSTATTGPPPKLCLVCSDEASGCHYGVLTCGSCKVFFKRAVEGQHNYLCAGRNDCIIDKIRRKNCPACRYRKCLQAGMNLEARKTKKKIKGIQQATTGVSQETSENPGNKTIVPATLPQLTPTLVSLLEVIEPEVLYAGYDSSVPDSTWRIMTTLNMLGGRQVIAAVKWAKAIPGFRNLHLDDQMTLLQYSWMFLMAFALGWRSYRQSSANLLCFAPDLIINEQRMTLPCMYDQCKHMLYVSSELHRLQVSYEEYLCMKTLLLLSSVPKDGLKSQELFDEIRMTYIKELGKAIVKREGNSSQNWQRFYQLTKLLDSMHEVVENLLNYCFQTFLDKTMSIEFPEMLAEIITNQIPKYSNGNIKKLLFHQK
Oxysterols receptor LXR-alpha (Homo sapiens), sequence (Q13133 whole entry, looked up, the tested form may be a part): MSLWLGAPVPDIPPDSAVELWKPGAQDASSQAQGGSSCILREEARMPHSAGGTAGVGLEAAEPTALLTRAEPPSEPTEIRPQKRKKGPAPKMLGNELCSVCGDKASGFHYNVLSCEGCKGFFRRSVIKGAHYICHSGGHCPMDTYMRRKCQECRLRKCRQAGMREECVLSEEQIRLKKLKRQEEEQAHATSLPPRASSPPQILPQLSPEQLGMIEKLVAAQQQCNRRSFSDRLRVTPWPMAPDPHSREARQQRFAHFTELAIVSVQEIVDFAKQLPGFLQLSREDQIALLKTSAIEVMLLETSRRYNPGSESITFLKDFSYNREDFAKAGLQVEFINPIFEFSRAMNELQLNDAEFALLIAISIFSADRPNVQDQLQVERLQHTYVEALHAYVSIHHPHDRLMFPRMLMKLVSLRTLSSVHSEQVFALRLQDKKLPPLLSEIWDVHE
Estrogen-related receptor gamma (Homo sapiens), sequence (P62508 whole entry, looked up, the tested form may be a part): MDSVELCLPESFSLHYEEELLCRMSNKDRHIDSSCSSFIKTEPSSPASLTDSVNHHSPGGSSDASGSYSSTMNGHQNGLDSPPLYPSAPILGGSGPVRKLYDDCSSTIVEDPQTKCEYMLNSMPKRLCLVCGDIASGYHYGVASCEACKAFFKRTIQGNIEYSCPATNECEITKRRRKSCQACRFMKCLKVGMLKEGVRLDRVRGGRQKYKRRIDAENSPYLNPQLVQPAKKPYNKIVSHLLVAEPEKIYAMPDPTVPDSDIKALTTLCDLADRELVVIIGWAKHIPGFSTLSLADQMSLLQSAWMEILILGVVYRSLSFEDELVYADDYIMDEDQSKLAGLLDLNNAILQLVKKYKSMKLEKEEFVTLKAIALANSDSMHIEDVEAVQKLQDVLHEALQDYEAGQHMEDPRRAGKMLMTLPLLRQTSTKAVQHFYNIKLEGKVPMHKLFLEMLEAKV

CCCCC(CC)COC(=O)/C=C/c1ccc(OC)cc1 (centres undefined)
not listed: [8] | [9] | [10]
inactive: all other assays above

CCc1cccc(C)c1N(C(=O)CS(=O)(=O)O)C(C)COC (centres undefined)
not listed: [1] | [2] | [10]
inactive: all other assays above

CCCC(C)C(=O)OCC (centres undefined)
inactive: [1] | [4]

O=C(OCCc1ccccc1)c1ccccc1
inactive: [8] | [2] | [4] | [5] | [6] | [7]

c1ccc2c(c1)[nH]c1ccccc12
inactive: [8] | [10] | [3] | [5] | [6] | [7]

CC(C)(CO)COC(=O)C(C)(C)CO
inactive: [8] | [2] | [10] | [3] | [5] | [7]

C=CC(=O)O[C@H]1C[C@@H]2CC[C@@]1(C)C2(C)C
inactive: [8] | [10] | [3] | [4] | [6] | [7]

C=CC(C)(O)CC/C=C(\C)CC (centres undefined)
inactive: [8] | [2] | [10] | [5] | [7]

CC(=O)OC(C)c1ccccc1 (centres undefined)
not listed: [1] | [2] | [9]
inactive: all other assays above

O=C(O)c1ccc2c(c1)C(=O)OC2=O
inactive: [8] | [2] | [4] | [5] | [6] | [7]

C=C1C[C@H]2[C@@H]3C=C(C)C4=CC(=O)CC[C@]4(C)[C@H]3CC[C@]2(C)[C@@]1(OC(C)=O)C(C)=O
inactive: [10] | [4] | [5] | [6] | [7]
active: [8] 0.0106 µM | [2] 16.6 µM

Oc1ccc(-c2ccccc2)c(Cl)c1
inactive: [8] | [2] | [10] | [5] | [7]

COC(C=C(C)CCC=C(C)C)OC
inactive: [8] | [9] | [5] | [6] | [7]

CCCCC1CCC(=O)O1 (centres undefined)
not listed: [1] | [2] | [9]
inactive: all other assays above

CC(C)CO
inactive: [8] | [10] | [3] | [4] | [5] | [7]

CC(=O)C(C)C
inactive: [8] | [10] | [3] | [5] | [7]

CCCCCCCCC(CO)CCCCCC (centres undefined)
inactive: [8] | [10] | [4] | [5]

CCCCCCCCCCCCCC(=O)OC(C)C
not listed: [1] | [2] | [9]
inactive: all other assays above

C=CCOC(=O)c1ccc(C(=O)OCC=C)c(C(=O)OCC=C)c1
inactive: [8] | [2] | [4] | [7]

O=C(O)CCCC(=O)O
not listed: [1] | [2] | [9]
inactive: all other assays above

O=C1CCCCCCCCCCC1
not listed: [1] | [3] | [9]
inactive: all other assays above

Clc1cc(Cl)c(Cl)c(Cl)c1Cl
not listed: [1] | [2] | [9]
inactive: all other assays above

O=C(C=Cc1ccccc1)OCCc1ccccc1
inactive: [8] | [2] | [5] | [6] | [7]

COC(=O)[C@H](Cc1ccccc1)NC(=O)[C@@H](N)CC(=O)O (H-Asp-Phe-OMe)
inactive: [8] | [2] | [10] | [4] | [5] | [7]

Nc1nc(N)nc(-c2ccccc2)n1
not listed: [1] | [9]
inactive: all other assays above

COc1cc(C)ccc1O
inactive: [8] | [10] | [4] | [5]

O=c1c(O)c(-c2ccc(O)cc2O)oc2cc(O)cc(O)c12
inactive: [8] | [2] | [10] | [5] | [6] | [7]

CCCCCCCCCCCC(=O)OCC
inactive: [8] | [2] | [10] | [5] | [6] | [7]

COc1ccc(-c2coc3cc(O)cc(O)c3c2=O)cc1
not listed: [1] | [6] | [9]
inactive: all other assays above

OCCCc1ccccc1
not listed: [1] | [6] | [9]
inactive: all other assays above

CC(=O)CCC1=C(C)CCCC1(C)C
inactive: [8] | [2] | [10] | [4] | [6] | [7]

Cc1cc(=O)[nH]c(=O)[nH]1
inactive: [8] | [2] | [4] | [5] | [7]

CCOC(=O)[C@H](O)[C@@H](O)C(=O)OCC
not listed: [1] | [4] | [9]
inactive: all other assays above

CC(C)(C)N
inactive: [8] | [10] | [3] | [4] | [6]

CC(C)C(=O)OCCOc1ccccc1
inactive: [8] | [2] | [4] | [7]

CC=CC(=O)OCC(C)C
inactive: [8] | [9] | [4] | [7]

CC(=O)OCc1ccccc1
inactive: [8] | [10] | [3] | [4] | [5]
